# CYP2C19 activ = human CYP2C19 activators, primary screen, biochemical, luminescence; Cytochrome P450 2C19 (Homo sapiens), P33261; recombinant CYP2C19, luciferin-H EGE luminescence; stronger effect = higher value; 0 = fully inhibited enzyme, 1 = untreated enzyme; activation factor at 5 µM; 96,000 tested, under 10 active; AID 1025, 2008;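 active = activation factor of at least 2 at 5 µM in the primary screen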;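 also: 0 = wells with 2.5 mM tranylcypromine and 1 = vehicle-only wells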
# CYP2C9 inhib = blockers of cytochrome P450 2C9 activity – biochemical, luminescence, ADME assay, primary screen; P11712; CYP2C9 Supersomes, luciferin-H conversion; inhibition, % at 5 µM; hit rate 20% among 96,000;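 active = blocking of liver enzyme CYP2C9 beyond about 50% at 5 µM, limit read from the data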
# CYP2C9 act = human CYP2C9 activators, primary screen, biochemical, luminescence; recombinant CYP2C9, luciferin-H conversion; stronger effect = higher value; factor 1 = untreated enzyme, 0 = blocked; hit rate 1.4% among 96,000; activation factor at 5 µM;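 active = activation factor of 2 or more for CYP2C9 at a 5 µM dose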;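 also: 0 = sulfaphenazole-blocked wells and 1 = vehicle-only wells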
# CYP2C19 inhib = blockers of cytochrome P450 2C19 activity – biochemical, luminescence, ADME assay, primary screen; CYP2C19 Supersomes, luciferin-H EGE luminescence, 30 min; inhibition, % at 5 µM; hit rate 21% among 96,000;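 active = CYP2C19 inhibition above a set limit at 5 µM in the primary screen, cut at about 50% in these data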;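 also: plate controls were negative control wells for no effect and 2.5 mM tranylcypromine positive control for full effect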
# Cav32 inh = Cav3.2 calcium influx blockers – cell-based, Fluo-4 calcium fluorescence, FDSS, MLSMR library, primary screen. Voltage-dependent T-type calcium channel subunit alpha-1H (Homo sapiens), O95180. hit rate 4% among 100,000. Cav3.2-expressing cells; stronger effect = lower value. B-score at 10 µM. AID 449739, 2010;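 active = single-dose well whose peak fluorescence ratio is a statistical outlier from its plate by either plate-standardised score or position-corrected B-score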
# The depositor's hits bear a star; · = not tested or not shown. Only some compounds are listed: those with a hit (about 27% of all), similar ones and a draw of the others.
SMILES,CYP2C19 activ,CYP2C9 inhib,CYP2C9 act,CYP2C19 inhib,Cav32 inh
O=C1NC2(CCCCC2)C(=O)N1/N=C/c1ccc(O)cc1O,0.9,-219,3.2*,13,0.74
C=CCNC(=O)CCNS(=O)(=O)c1ccc(Br)cc1,0.8,-59,1.6,20,-0.18
Cc1noc(C)c1COC(=O)c1cc2c3ccccc3n(C)c2s1,0.4,81*,0.2,57*,0.11
CCN(Cc1nc2ccccc2c(=O)[nH]1)Cc1cc(=O)oc2cc(OC)ccc12,0.5,52*,0.5,46,2.3
O=C(CSc1nnc2c3c4c(sc3ncn12)CCCC4)NCc1ccco1,0.7,14,0.9,28,0.044
Cc1ccc(-c2nn(-c3ccccc3)cc2/C=N/NC(=O)c2ccc(Br)o2)cc1,0.7,52*,0.5,29,·
CC(CC1C(C#N)=C(N)OC2=C1C(=O)CCC2)c1ccccc1 (stereo unspecified),0.1,88*,0.1,93*,2.2
CCn1c(=S)ccc2ccc(OC)cc21,0.4,28,0.7,64*,0.11
O=c1[nH]c(CN2CCN(C/C=C/c3ccccc3)CC2)nc2cc(Cl)ccc12,1,11,0.9,-3,-1.6
COC(=O)C1=C(C)N(Cc2ccco2)C(=O)N[C@@H]1c1ccco1,·,·,·,·,-1.2
CN1c2ccccc2-c2nc3ccccc3n2C1c1ccncc1 (stereo unspecified),0,95*,0,96*,0.61
N#Cc1c[nH]n2c(=O)cc(Cc3ccccc3)nc12,1,43,0.6,-2,-0.00033
O=C(CN1C(=O)c2cccc3cccc1c23)NCc1cccnc1,0.2,-20,1.2,83*,-0.29
O=c1n(Cc2ccc(Cl)cc2)c2sc3c(c2c2ncnn12)CCCC3,0.5,85*,0.1,50,0.084
CC(C)c1nnc(SCC(=O)N2CCOCC2)n1C,·,·,·,·,0.012
CCCCOCCCNC(=O)c1c(-c2ccccc2)noc1C,0.3,47,0.5,68*,-0.086
O=C(/C=C\Nc1cccc(F)c1)c1ccc2c(c1)OCO2,1,31,0.7,-4,-3.1
CCCC(=O)Nc1cc(C)c(NC(=O)c2ccccn2)cn1,0.5,-3,1,54*,0.67
Cc1ccccc1CSCC(Nc1ccc(C(=O)O)cc1[N+](=O)[O-])C(=O)O (stereo unspecified),1,69*,0.3,-2,1.6
O=S(=O)(Nc1nc2ccccc2[nH]1)c1ccccc1,0.6,14,0.9,42,0.0097
O=C(O)[C@@H](O)c1ccccc1,·,·,·,·,0.078
O=C(CC(=O)N/N=C/c1ccc(Cl)cc1Cl)NCc1ccccc1,0.4,44,0.6,55*,0.95
CCOC(=O)CSc1n[nH]c(-c2ccco2)n1,1,-2,1,-2,0.045
COc1ccc(Cc2nnc(SCC(=O)NCCc3ccccc3)o2)cc1,0.6,43,0.6,44,-1
O=C(CN(c1ccc(Cl)c(C(F)(F)F)c1)S(=O)(=O)c1ccccc1)N1CCOCC1,0.8,-1,1,24,-0.039
SMILES,CYP2C19 activ,CYP2C9 inhib,CYP2C9 act,CYP2C19 inhib,Cav32 inh
CN1CCN(C(=O)c2ccc(-n3cccc3)cc2)CC1,1,42,0.6,0,·
CCOC(=O)c1c(CN2CCOCC2)n(-c2ccccc2)c2cc(Br)c(O)cc12,0.4,64*,0.4,57*,-2.2
c1cc2c(cc1-c1cnc3n1CCC3)OCCO2,1,-2,1,-3,-0.82
CCOc1cc(S(=O)(=O)NCCc2cccc(C)c2)c(OCC)cc1-n1cnnn1,0.6,80*,0.2,36,-2.5
CC12CN3CC(C)(CN(C1)C3c1ccc3c(c1)OCO3)C2=O (stereo unspecified),0.5,-13,1.1,53*,0.048
Cn1nc(-c2ccc(Cl)cc2)c2cc(C(=O)NCC3CCCO3)sc21 (stereo unspecified),0.7,53*,0.5,28,0.97
CCN(Cc1ccccc1)S(=O)(=O)c1ccc(S(=O)(=O)N2CCN(CCC#N)CC2)cc1,1.3,-3,1,-26,0.84
Cc1ccc2nsnc2c1S(=O)(=O)NCc1ccc2c(c1)OCO2,·,·,·,·,-0.054
CCOC(=O)C1=C(c2ccccc2)NC(SCC(=O)Nc2cccc(C)c2)=C(C#N)C1c1ccco1 (stereo unspecified),0.4,92*,0.1,60*,-2.1
COc1cccc(CN2CCN(CC(=O)Nc3ccccc3Cl)CC2)c1,0.6,35,0.6,41,-0.7
CS(=O)(=O)N1CCc2cc(S(=O)(=O)N3CCN(Cc4ccc5c(c4)OCO5)CC3)ccc21,0.9,12,0.9,10,-0.98
COc1ccc(C(=O)N2CCCN(C)CC2)cc1S(=O)(=O)N1CCCc2ccccc21,0.8,50*,0.5,18,1.5
O=C(Nc1nc2c(Cl)cccc2s1)c1ccc(Br)o1,1.1,5,1,-10,-0.31
COc1ccc(C2=NOC(C)(c3nnc(Cc4ccccc4)o3)C2)cc1 (stereo unspecified),·,·,·,·,0.26
CC(C)(C)c1ccccc1OCCCCCNCCO,0.9,-2,1,7,-0.078
CCn1c(COc2ccccc2)nnc1SCC(=O)CC(=O)Nc1ccccc1OC,0.7,-105,2.1*,29,-0.18
Cc1ccc(NC(=O)/C(C#N)=C/c2cc(C)n(-c3ccc(N4CCOCC4)c([N+](=O)[O-])c3)c2C)c(C)c1,1,20,0.8,-2,-0.12
O=C(CO)N/N=C/c1ccccc1F,1,-25,1.3,4,-0.95
CCS(=O)(=O)Nc1ccc(C(=O)c2ccccc2)cc1,·,·,·,·,-0.0019
C=CCOC(=O)C1=C[C@@H](C2CCCCC2)C[C@@H](OCc2ccc(CO)cc2)O1,·,·,·,·,-2.6
COCCCNC(=O)CC(NS(=O)(=O)c1ccc(Cl)cc1)c1ccc(OC)cc1 (stereo unspecified),0.5,-16,1.2,55*,-0.22
COc1ccc(C(=O)Nc2cc(C)c3c(=O)oc4ccccc4c3n2)cc1,1.1,5,0.9,-8,-1.1
Cc1ccc(-c2csc(NC(=O)c3cccc(N4C(=O)CCC4=O)c3)n2)o1,·,·,·,·,-5.2*
COc1ccccc1C(=O)N1CCN(S(=O)(=O)c2ccccc2)CC1,0.1,52*,0.5,93*,1.3
Cc1c(N(C(=O)c2cc(=O)[nH]c3ccccc23)C(C)C)c(=O)n(-c2ccccc2)n1C,0.9,-3,1,13,-0.52

# Assay outcomes: PubChem, several laboratories
